Source: PubChem
Pol III holo inh: inhibitors of bacterial DNA polymerase III holoenzyme. 0.25% of 71,000 active. Potency, µM (titrated, usually from 57.1 µM), for the others: at the top dose activity change, negative = inhibition. reconstituted DNA polymerase III holoenzyme replication, biochemical; further: potency means the concentration at half of the fitted maximal effect; on the % scale 0 is the no-effect control and ±100 the full control effect
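Reconstituted *E. coli* holoenzyme (0.35 nM Pol III, 1 nM beta, 154 nM SSB, 2 nM primase) was preincubated with compound for 15 min at RT. Synthesis on 1.4 nM ssM13Gori ran 35 min, then was stopped with PicoGreen/EDTA and read as dsDNA fluorescence.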
ERK AVP inh: inhibitors of vasopressin-stimulated ERK signaling pathway | HEK293-V1b, vasopressin-stimulated pERK AlphaScreen | Potency, µM (titrated, usually from 57.5 µM), for the others: at the highest dose activity, negative = inhibition, hits mostly inhibitors | 0.99% of 72,000 active | AID 995; further: potency means the concentration at half of the fitted maximal effect; on the % scale 0 is the no-effect control and ±100 the full control effect; nearly all actives have a fitted effect of over 55% in size
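HEK293 cells stably expressing V1b receptor, seeded overnight in 1% FBS, were treated with compounds for 30 min at 37C, then stimulated 5 min with 25 nM vasopressin; phospho-ERK read by AlphaScreen SureFire after lysis.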
Tau fil binding: binders of human tau filaments. P10636. recombinant tau filaments, thioflavin S fluorescence, 15 h; filaments grown with octadecylsulfate alongside compound. Potency, µM (doses to about 57.1 µM), without a hit: at the highest dose activity change, negative = inhibition. 2% of 71,000 active;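 further: potency means the concentration at half of the fitted maximal effect; on the % scale 0 is the no-effect control and ±100 the full control effect; actives lower thioflavin S fluorescence by blocking filaments or displacing dye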
Target sequence (P10636 whole entry, looked up): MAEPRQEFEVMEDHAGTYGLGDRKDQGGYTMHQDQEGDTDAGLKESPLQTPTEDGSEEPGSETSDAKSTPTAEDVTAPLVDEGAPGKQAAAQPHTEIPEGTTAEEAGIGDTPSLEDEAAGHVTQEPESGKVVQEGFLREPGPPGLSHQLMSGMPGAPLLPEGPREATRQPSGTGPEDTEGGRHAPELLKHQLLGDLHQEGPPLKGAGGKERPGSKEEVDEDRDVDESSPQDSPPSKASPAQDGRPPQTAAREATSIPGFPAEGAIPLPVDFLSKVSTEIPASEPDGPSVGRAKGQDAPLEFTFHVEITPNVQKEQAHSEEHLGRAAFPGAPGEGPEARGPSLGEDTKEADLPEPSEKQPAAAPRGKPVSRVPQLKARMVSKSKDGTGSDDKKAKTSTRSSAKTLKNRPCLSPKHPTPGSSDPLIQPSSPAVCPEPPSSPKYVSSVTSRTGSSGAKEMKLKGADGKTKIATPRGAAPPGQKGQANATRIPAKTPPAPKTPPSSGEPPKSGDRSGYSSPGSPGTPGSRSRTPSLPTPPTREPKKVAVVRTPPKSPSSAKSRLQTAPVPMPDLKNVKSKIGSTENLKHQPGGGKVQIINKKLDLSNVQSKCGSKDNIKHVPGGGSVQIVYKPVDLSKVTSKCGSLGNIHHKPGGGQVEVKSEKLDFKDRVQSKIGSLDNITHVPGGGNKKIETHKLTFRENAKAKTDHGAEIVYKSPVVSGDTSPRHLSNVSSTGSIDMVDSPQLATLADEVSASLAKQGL
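His-tagged recombinant human tau (exons 2, 3 and 10 included), 1 uM, was induced to fibrillize by 30 uM sodium octadecylsulfate with compound present. After 15 h at 37 C, thioflavine S fluorescence (ex 450, em 510 nm) was read.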
YjeE inh: displaces an ADP probe from E. coli YjeE (TsaE) | P0AF67 | purified YjeE enzyme, qHTS inhibition assay | 0.05% of 71,000 active | Potency, µM
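Fluorescence polarization of a BODIPY Texas Red–ADP probe (2 uM) bound to purified YjeE (10 uM) was read after 15 min room-temperature incubation with compounds. Loss of polarization marks inhibitors; ADP serves as titrated control.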
p53ts 32C kill: kills p53ts cells at the permissive temperature. H1299-p53A138V at 32C, ATP luminescence viability, 24 h. Potency, µM (series often up to 46.1 µM), inactives show at the highest dose activity change, negative = cytotoxicity, hits mostly cytotoxic. 0.93% of 130,000 active. AID 924;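 further: potency means the concentration at half of the fitted maximal effect; 0% = DMSO and -100% = full killing by reference compound; nearly all actives have a fitted effect of over 55% in size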
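Viability by ATPlite luminescence after 24 h compound treatment (up to 46 uM) at the permissive 32C. Cells are H1299 carrying p53 A138V. Scale runs from DMSO basal to 100 uM tamoxifen as full kill; AC50 from Hill fits.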
p53ts 39C kill: cytotoxicity in p53ts cells at nonpermissive temperature | 1.5% of 130,000 active | Potency, µM (highest dose often 46.1 µM), for the others: at the top dose activity change, negative = cell killing, usual class: cytotoxic | H1299-p53A138V viability at 39C, ATP luminescence, 24 h | AID 902; further: potency means the concentration at half of the fitted maximal effect; on the % scale 0 is the no-effect control and ±100 the full control effect; nearly all actives have a fitted effect of over 55% in size
The depositor's hits bear a star; i = inactive; ? = inconclusive; / = no result given; ! = a repeat was not active; [ ] = remark or other dose. Most compounds without a hit are left out; they make up all but 3.2% or so of the library. The call rests on the fitted dose curve; in most records, active means well fitted curve in the direction sought with a large enough effect; inconclusive means small, poorly fitted or top-dose-only effect, or another doubt; inactive means no such curve, though single readings can be large; an effect the other way counts as inactive or inconclusive.

SMILES	Pol III holo inh	ERK AVP inh	Tau fil binding	YjeE inh	p53ts 32C kill	p53ts 39C kill
CS(=O)(=O)N1CCc2cc(C(=O)Nc3ccc(Cl)c(C(F)(F)F)c3)ccc21	/	/	/	/	-11.8%	?
Cc1nc(SC(C)C(=O)Nc2ccccc2Cl)cc(-c2ccccc2)n1 (stereo not given)	/	/	/	/	?	-16.4%
O=C(O)[C@H]1CN[C@H](C(=O)O)C1	-6.0%	13.9%	39.8µM*	i	-7.3%	-3.7%
CC(C)[C@@H](CC(=O)N[C@@H]1CCNC[C@H]1C(=O)N[C@H](CC(=O)N[C@@H](CCC(=O)O)CC(=O)O)Cc1c[nH]c2ccccc12)NC(=O)C[C@H](CO)NC(=O)[C@@H]1CNCC[C@H]1N	0.1%	/	?	i	/	/
CCOC(=O)N1CCc2c(sc(NCc3cccc(F)c3)c2C(=O)Nc2ccc(OCC)cc2)C1	/	/	/	/	15.6%	12.1%
O=S(=O)(c1cccc(Cl)c1)n1c(/C=C/c2ccccc2Cl)nc2ccccc21	/	/	/	/	1.26µM*	1µM*
COc1cc2c(C=O)c3c4c(cc(OC)c(OC)c4c2cc1OC)CCN3C	/	?	/	/	?	15.8µM*
CCc1ccc(Nc2cc(C)nc3nc(Cc4ccc(Cl)cc4)nn23)cc1	/	/	/	/	-12.2%	20µM*
COc1ccc(OC)c(S(=O)(=O)NCc2ccc3c(c2)CCN3C(=O)c2cccc(C)c2)c1	/	/	/	/	18.0%	2.3%
O=c1nc2s/c(=C\c3ccco3)c(=O)n2nc1Cc1ccc(F)cc1	15.8µM*	-11.6%	?	i	-7.6%	6.9%
Cc1ccc(-n2nc(C)c(C(=O)NCCCN3CCN(c4ccccc4F)CC3)c2-n2cccc2)cc1	/	/	/	/	-9.2%	12.6µM*
OCC1OC(n2cnc3c(Cl)nc(Cl)nc32)C(O)C1O (stereo not given)	/	-26.7%	/	/	?	?
C[C@@](N)(Cc1ccc(O)c(O)c1)C(=O)O	12.6µM*!	?	-6.7%[25.6 µM]	i	2.9%	-6.0%
Nc1nc2c(s1)CCc1c-2cnn1-c1ccccc1	?	25.1µM*	20µM*	i	12.6µM*	10µM*
CN1CCc2c(sc3c2C(=O)NC(/C=C/c2ccco2)N3)C1 (stereo not given)	-10.3%	15.8µM*	297.8%	i	-0.2%	14.1%
Cc1cnc(CNc2nc(-c3ccoc3)nc3ccccc23)cn1	-8.9%	?	-0.4%	i	13.5%	8.0%
CN(C)c1ccc(-c2cncnc2-n2ccnc2)cc1	-5.8%	15.8µM*	-16.4%	i	2.7%	-10.3%
CCCOc1ccc(-c2nnc(-c3ccco3)o2)cc1	-0.8%	10.6%	28.0%	i	12.6µM*	?
COc1ccc(N=[N+]([O-])c2ccc(OC)cc2)cc1	2.1%	1.3%	-0.5%	i	-2.9%[1.84 µM]	15.8µM*
COc1cccc(C(=O)Nc2cccc(-c3nnc(-c4ccccc4)o3)c2)c1	2.4%	-20.5%	298.4%	i	-6.2%	-8.0%
CCOC(=O)N1CCN(C(=O)Cn2ncc3ccccc32)CC1	25.1µM*	4.3%	-6.6%	i	-2.5%	3.6%
CCOC(=O)c1cccc(NC(=O)CC2C(=O)N(c3ccc(OC)cc3)C(=O)N2C2CCCC2)c1 (stereo not given)	/	/	/	/	12.8%	-17.5%
N#CCCCSc1nnnn1-c1cccc(Cl)c1	-3.3%	-9.9%	3.3%	i	-10.4%	5.8%
CC(=O)OCC1OC(C#CC(C)(C)C)C=CC1OC(C)=O (stereo not given)	/	23.6%[11.5 µM]	/	/	6.5%[9.22 µM]	-2.1%[9.22 µM]
Cc1cccc([N+](=O)[O-])c1C	-1.8%	9.6%	0.7%	i	6.3%[1.84 µM]	14.5%
CN(C)c1ccc(-c2nccc(NCc3cccs3)n2)cc1	-0.6%	23.1%	31.0%	i	7.94µM*	5.01µM*
CC(=O)N(C)c1nc(-c2ccc(Cl)cc2)cs1	-3.4%	4.3%	2.4%	i	-11.1%	-11.0%
CCOC(=O)c1cc2occc2n1CC(=O)N1CCOCC1	-3.8%	-9.2%	0.8%	i	6.3%	-4.8%
